# TDP1 cell CPT: DT40-hTDP1 cell growth loss with CPT; 420,000 tested, 12% active; AID 686979; chicken DT40 Tdp1-/-;hTDP1 cells + 20 nM CPT, ATP luminescence, 48 h; Potency, µM (highest dose often 46.2 µM), for inactives: top-dose activity change, negative = growth inhibition, hits mostly inhibitors; also: potency is read from the fitted curve at half-maximal effect; % is scaled to controls: 0 for no effect and ±100 for the full control effect; nearly all actives have a fitted effect of over 55% in size
#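 Chicken DT40 Tdp1-/- cells stably complemented with human TDP1 were seeded at 400 cells/well in medium containing 20 nM camptothecin, exposed to pin-transferred compounds, and grown at 37 °C for at least 48 hr. Viability was read as ATP luminescence.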
# IL1B secr inh: blocks inflammasome-driven IL-1 beta release; THP-1 LPS/ATP IL-1B secretion, AlphaLISA, 16 h; active compounds read low; activity change, % at 57.5 µM; 360,000 tested, 4.7% active; AID 743279; in the data active = activity change below about -50%; inconclusive = mostly about -30% to -49%; also: % is scaled to controls: 0 for no effect and ±100 for the full control effect
#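 Secreted IL-1B measured by AlphaLISA bead assay after 16 h compound exposure of THP-1 cells; compounds (final up to 57.5 uM) added 1 h before LPS (250 ng/mL) and ATP (1.25 mM) stimulation; lower signal means less secretion.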
# TDP1 block: blocks human tyrosyl-DNA phosphodiesterase 1; Q9NUW8; recombinant TDP1, AlphaScreen DNA substrate cleavage; Potency, µM (doses to about 130 µM), for the others: at the highest dose activity change, negative = inhibition, actives largely listed as inhibitors; 350,000 tested, 0.28% active; also: potency is read from the fitted curve at half-maximal effect; % is scaled to controls: 0 for no effect and ±100 for the full control effect; nearly all actives have a fitted effect of over 40% in size
# Target sequence (Q9NUW8 whole entry, looked up): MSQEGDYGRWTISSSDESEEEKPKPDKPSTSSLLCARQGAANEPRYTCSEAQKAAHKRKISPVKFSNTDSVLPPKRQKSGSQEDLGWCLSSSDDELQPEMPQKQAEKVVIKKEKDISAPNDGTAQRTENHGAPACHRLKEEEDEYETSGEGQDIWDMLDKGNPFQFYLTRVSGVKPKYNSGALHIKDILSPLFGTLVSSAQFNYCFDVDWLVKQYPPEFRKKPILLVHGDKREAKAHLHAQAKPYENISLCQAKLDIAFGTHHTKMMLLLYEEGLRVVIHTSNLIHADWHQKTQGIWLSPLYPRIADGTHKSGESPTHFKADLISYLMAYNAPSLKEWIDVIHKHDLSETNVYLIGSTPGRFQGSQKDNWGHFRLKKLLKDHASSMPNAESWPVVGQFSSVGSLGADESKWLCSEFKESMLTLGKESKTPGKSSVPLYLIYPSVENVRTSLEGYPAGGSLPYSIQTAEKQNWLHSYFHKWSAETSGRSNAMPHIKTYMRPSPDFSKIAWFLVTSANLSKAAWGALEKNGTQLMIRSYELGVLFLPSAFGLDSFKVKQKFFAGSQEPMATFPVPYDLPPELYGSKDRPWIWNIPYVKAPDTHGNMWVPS
#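 Steps: enzyme plus compound, 15 min RT; add biotin/phosphotyrosine-FITC oligonucleotide (15 nM final), react 5 min; add donor/acceptor beads (10 ug/ml final), 10 min; read AlphaScreen. Tdp1 at 1 nM final.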
# DT40 TDP1 no CPT: qHTS for Inhibitors of human tyrosyl-DNA phosphodiesterase 1 (TDP1): qHTS in cells in absence of CPT. DT40 Tdp1-/- hTDP1 cells, no CPT, ATP luminescence, 48 h. Potency, µM (top dose mostly 46.2 µM), without a hit: at the highest dose activity change, negative = growth inhibition, most hits filed as inhibitors. 420,000 tested, 15% active; also: potency is read from the fitted curve at half-maximal effect; % is scaled to controls: 0 for no effect and ±100 for the full control effect; nearly all actives have a fitted effect of over 55% in size
#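 Camptothecin absent (DMSO only). Human TDP1-complemented DT40 knockout cells, 400 cells/well, 37 °C for minimum 48 hr; ATP measured via CellTiter-Glo, 30 min dark incubation, luminescence.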
# HepG2 viability: kills HepG2 cells in TGF-b inhibitor counter-screen | 410,000 tested, 0.76% active | AID 588856 | HepG2 CAGA-GFP viability, ATP luminescence, 18 h | Potency, µM (top dose mostly 46.1 µM), without a hit: top-dose activity change, negative = cytotoxicity, usual class: cytotoxic; also: potency is read from the fitted curve at half-maximal effect
#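 HepG2 CAGA-GFP cells (1000/well, DMEM with 1% FBS) received compound, then TGF-beta at 500 pg/mL final, and were incubated 18 hours at 37 degrees C. Viability was read by CellTiter-Glo luminescence. Media-only wells were set as complete cell-killing and DMSO as no toxicity.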
# TGFb SMAD3 inh: blocks TGF-b signaling; AID 588855; Potency, µM (series often up to 46.1 µM), inactives show top-dose activity, negative = inhibition, usual class: inhibitors; 410,000 tested, 1.2% active; HepG2 CAGA-GFP TGF-b/SMAD3 reporter, GFP fluorescence, 18 h; TGF-beta stimulated, 500 pg/mL final; also: potency is read from the fitted curve at half-maximal effect; % is scaled to controls: 0 for no effect and ±100 for the full control effect; nearly all actives have a fitted effect of over 65% in size
#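 Using HEPG2 CAGA-GFP reporter cells at 1000 cells/well, we pinned test compounds, stimulated with recombinant TGF-beta (500 pg/mL final) and measured total well GFP after 18 h.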
# * = called active by the depositor; ? = inconclusive; . = no result given; [ ] = remark or other dose. This is a sample that favours compounds with a hit; in the whole collection about 18% have one here. Unless noted, calls follow the shape of the dose curve; as a rule, active = well fitted curve in the direction sought with a large enough effect; inconclusive = small, poorly fitted or top-dose-only effect, or another doubt; inactive = no such curve, though single readings can be large; an effect the other way counts as inactive or inconclusive.
SMILES,TDP1 cell CPT,IL1B secr inh,TDP1 block,DT40 TDP1 no CPT,HepG2 viability,TGFb SMAD3 inh
O=C1C=C(N2CC2)c2ccccc2C1=O,?,62.9,.,?,-110.0%,15.8µM*
Cc1ccc(C[N+](C)(C)C)o1,?,.,-4.9%,-11.7%,.,.
CCOc1ccc(C(=O)Nc2ccc3nc(SCC(=O)N4CCCC4)sc3c2)cc1,?,.,-1.6%,?,-0.3%,0.0%
CCNC(=O)[C@H]1O[C@@H](n2cnc3c(N)ncnc32)[C@H](O)[C@H]1O,.,.,11.3%[56.1 µM],.,.,.
O=C1NCN(c2ccccc2)C12CCN(C(c1ccnc3ccccc13)c1nnnn1Cc1ccccc1)CC2 (stereo unspecified),?,-51.4*,.,?,-23.9%,?
C[C@@]12CC[C@H](O)C[C@@H]1CC[C@H]1[C@@H]2C[C@@H](O)[C@]2(C)[C@@H](C3=CC(=O)OC3)CC[C@]12O,.,.,10.8%[21 µM],.,.,.
CCCCC(CC)CNCC(O)c1ccccc1 (stereo unspecified),-1.9%,14.2,2.7%,-20.6%,5.0%,-0.2%
N#Cc1cc2c(nc1SCC(=O)Nc1ccc(F)c(Cl)c1)C1CCN2CC1,.,.,-0.6%,.,-3.0%,-0.1%
Cc1ccccc1C(=O)Nc1ccc2nc(SCC(=O)N(C)c3ccccc3)sc2c1,?,.,1.6%,14.6µM*,-23.4%,?
COc1ccc(Oc2coc3cc(OC(=O)N4CCOCC4)ccc3c2=O)cc1,16.4µM*,11.6,3.3%,?,-71.7%,-28.8%
COc1cccc(-c2cc(C(=O)Nc3cnn(Cc4ccc(Cl)cc4Cl)c3)no2)c1,?,.,-1.8%,?,0.8%,10.7%
C=C1C(=O)O[C@@H]2C[C@@H](C)[C@H]3C=CC(=O)[C@]3(O)C[C@@H]12,4.61µM*,-98.8*,4.7%,4.61µM*,-40.1%,12.6µM*
CCCCn1nnnc1C(CC)N1CCC2(CC1)C(=O)NCN2c1ccccc1 (stereo unspecified),?,-2.7,.,?,-4.8%,?
CCCNC(=O)N1[C@H]2CC[C@@H]1C(C(=O)OC)=C(c1ccc(Cl)c(C(F)(F)F)c1)C2,16.4µM*,-11.0,-0.5%,14.6µM*,-8.7%,4.4%
CCC(C)n1c(=O)[nH]c(C)c(Br)c1=O (stereo unspecified),.,.,7.5%,.,.,.
CCCCOC(C)=O,.,.,12.7%,.,.,.
COc1ccc(-n2c(/C=C3\C(=O)Nc4ccccc43)nc3ccccc3c2=O)cc1,?,-22.2,5.3%,?,-8.1%,-1.2%
C[C@]12CC[C@H]3[C@@H](C[C@H](F)C4=CC(=O)CC[C@@]43C)[C@@H]1CC[C@@H]2O,?,.,12.2%,?,.,.
Cc1ccc(/C(CSc2nccn2-c2ncc(C(F)(F)F)cc2Cl)=N\O)cc1,?,0.7,3.2%,18.4µM*,-17.0%,?
CC(=O)O[C@H]1CC[C@]2(C=O)C3CC[C@]4(C)[C@@H](C5=CC(=O)OC5)CC[C@]4(O)C3CC[C@]2(O)C1 (stereo partly specified),.,.,9.7%,.,-34.4%,11.2µM*
CN1CN(c2ccccc2)C2(CCN(CCCSc3ccccc3NC(=O)/C=C/c3ccccc3)CC2)C1=O,?,-71.3*,.,?,-2.4%,?
CSc1ccc(CN2CCN(C(=O)COc3ccc(C)cc3)CC2)cc1,?,-22.0,-0.5%,18.4µM*,-7.9%,-12.6%
CC12CCC3C(CCC4(O)CC(O)CCC34C=O)C1(O)CCC2C1=CC(=O)OC1 (stereo unspecified),10.3µM*,?,.,7.31µM*,-39.5%,?
Cc1cccc(N2C(=O)NC(=O)/C(=C\c3cc(C)n(-c4sc5c(c4C#N)CCCC5)c3C)C2=O)c1C,?,-137.9*,-7.9%,?,12.6µM*,7.08µM*
CN1CC[C@]23c4c5ccc(O)c4O[C@H]2[C@@H](O)CC[C@H]3[C@H]1C5,-4.7%[92.5 µM],.,.,7.8%[92.5 µM],.,.
SMILES,TDP1 cell CPT,IL1B secr inh,TDP1 block,DT40 TDP1 no CPT,HepG2 viability,TGFb SMAD3 inh
O=C1NCN(c2ccccc2)C12CCN(C(c1cccc3ccccc13)c1nnnn1-c1ccc3c(c1)OCCO3)CC2 (stereo unspecified),?,?,.,?,0.4%,?
CCOC(=O)c1c(-n2c(C)cc(C=C3C(=O)NC(=O)NC3=O)c2C)sc2c1CCCC2,?,-15.3,-2.0%,18.4µM*,-17.6%,-14.3%
COc1ccc(NS(=O)(=O)c2cc(NC(=O)COc3ccccc3)ccc2N2CCOCC2)cc1,?,-18.4,2.4%,?,-9.1%,-3.3%
C[C@]12CCC3C(CC[C@H]4C[C@H](O)CC[C@]34C)C1[C@@H](O)C[C@@H]2O (stereo partly specified),-14.2%,3.5,1.6%,-25.3%,-2.7%,27.9%
COc1cccc(C(C)(O)c2nc(-c3cccc(F)c3)cs2)c1 (stereo unspecified),?,-15.0,.,?,-18.0%,-23.0%
Cc1c(O)c(O)cc2c1CC=C1[C@]3(C)CC[C@]4(C)CC[C@@](C)(C(=O)O)CC4[C@]3(C)CC[C@]12C (stereo partly specified),7.31µM*,.,13.2%[56.1 µM],4.11µM*,.,.
COc1ccc2c(c1)C1(C)CCN(C)CC(C1)C2O (stereo unspecified),-23.4%,0.0,.,?,-19.7%,-1.1%
O=C(c1ccc2c3c(cccc13)CC2)C1CCCN(CC2CC2)C1 (stereo unspecified),18.4µM*,-116.8*,0.0%,23.1µM*,-12.1%,-2.7%

# Screening results deposited in PubChem BioAssay by National Center for Advancing Translational Sciences (NCATS).
